Screening results from PubChem.
MITF primary: blocks human microphthalmia-associated transcription factor. O75030. AlphaScreen MITF homodimerization, bead proximity signal. inhibition, % at 2.6 µM. 0.91% of 650,000 active. AID 1259374; in the data active = inhibition above about 50%
FBW7 act: human FBW7 E3 ligase activation, primary screen. Q969H0. AlphaScreen FBW7–phospho-cyclin E peptide binding, activator screen. normalized activity (activation), % at 26.1 µM. 0.13% of 650,000 active. AID 1259310; in the data active = normalized activity above about 1.9%;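 note: purified mutant Fbw7 with reduced substrate affinity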
Target sequence (Q969H0 whole entry, looked up): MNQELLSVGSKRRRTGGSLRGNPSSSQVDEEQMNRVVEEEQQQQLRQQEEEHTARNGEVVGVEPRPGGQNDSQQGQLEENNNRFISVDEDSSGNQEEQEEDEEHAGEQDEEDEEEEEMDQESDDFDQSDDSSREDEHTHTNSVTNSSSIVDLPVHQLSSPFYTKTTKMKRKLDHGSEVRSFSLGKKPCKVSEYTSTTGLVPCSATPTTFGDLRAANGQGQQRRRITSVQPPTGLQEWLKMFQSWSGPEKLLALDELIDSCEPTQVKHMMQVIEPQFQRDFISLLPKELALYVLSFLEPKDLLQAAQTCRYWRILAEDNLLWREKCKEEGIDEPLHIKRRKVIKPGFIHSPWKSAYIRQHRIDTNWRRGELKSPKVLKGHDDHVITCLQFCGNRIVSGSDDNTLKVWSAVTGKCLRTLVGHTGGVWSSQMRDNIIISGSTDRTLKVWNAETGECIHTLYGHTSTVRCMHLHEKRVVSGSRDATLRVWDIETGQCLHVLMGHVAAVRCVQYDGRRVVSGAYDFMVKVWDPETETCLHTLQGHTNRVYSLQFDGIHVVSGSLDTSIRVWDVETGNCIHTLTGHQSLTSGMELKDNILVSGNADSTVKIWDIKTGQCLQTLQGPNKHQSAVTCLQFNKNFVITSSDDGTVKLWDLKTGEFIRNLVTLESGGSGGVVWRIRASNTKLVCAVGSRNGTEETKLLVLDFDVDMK
GPR151 ag: activates the human receptor GPR151 | PathHunter beta-arrestin GPR151 cells, luminescence | activation, % at 11.2 µM | 1% of 650,000 active | AID 1508602; in the data active = activation above about 4.9%
TEAD-YAP inh: TEAD-YAP interaction inhibition. HEK-TIYL cells, TEAD-Gal4/YAP UAS-luciferase luminescence. inhibition, % at 9.12 µM. 1.4% of 640,000 active. AID 1259422; in the data active = inhibition above about 32%
GPR151 conf act: human GPR151 activation, confirmation screen; shares compounds with GPR151 ag; GPR151 PathHunter beta-arrestin cells, luminescence, 90 min; % of EA-reagent control over plate median; activation, % at 11.2 µM; 6,700 tested, under 10 active; AID 1508609;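 active = mean percent activation across replicates above the confirmation screen cutoff of 4.91%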
GPR119 counter: counter-screen for GPR151 activators: effect on human GPR119; activation, % at 11.2 µM; shares compounds with GPR151 ag; GPR119 PathHunter beta-arrestin cells, luminescence, 90 min; 0 = compound-well median, 100 = enzyme-acceptor control; AID 1508611; 0.3% of 6,700 active;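 active = mean percent activation in the counterscreen above 29.09%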;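 note: counterscreen on off-target GPR119 to flag nonselective hits from the GPR151 activator screen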
A number is an active result. An excerpt weighted towards active compounds, which were near 3.4% of everything screened.

For C=CCn1c(-c2cccnc2)nn(C(=O)c2cc(OC)c(OC)c(OC)c2)c1=S the results were MITF primary inactive, FBW7 act inactive, GPR151 ag inactive and TEAD-YAP inh inactive.
N#Cc1cc([N+](=O)[O-])ccc1NC(=O)COC(=O)CC1CCCC1 was read as MITF primary inactive, FBW7 act inactive, GPR151 ag 5.0, TEAD-YAP inh inactive, GPR151 conf act inactive and GPR119 counter inactive.
Screening COc1ccc2cc3c(N)nn(C(=O)c4cncc(Br)c4)c3nc2c1 returned MITF primary inactive, FBW7 act inactive, GPR151 ag inactive and TEAD-YAP inh inactive.
For COCCN(C(=S)Nc1ccc(C)cc1C)C1CCN(C(C)=O)CC1 the results were MITF primary inactive, FBW7 act inactive, GPR151 ag inactive and TEAD-YAP inh inactive.
CCCCCCOC(=O)Nc1nnc(CCC)s1 was read as MITF primary inactive, FBW7 act inactive, GPR151 ag 12, TEAD-YAP inh inactive, GPR151 conf act inactive and GPR119 counter inactive.
`CCOC(=O)c1ccccc1NC(=O)c1cnc(N2CCN(c3ccccn3)CC2)c2ccccc12` gave MITF primary inactive, FBW7 act inactive, GPR151 ag inactive and TEAD-YAP inh inactive.
For COc1ccc(NC(=O)N2CCN(C/C=C/c3ccccc3)CC2)cc1OC the results were MITF primary inactive, FBW7 act inactive, GPR151 ag 14, TEAD-YAP inh inactive, GPR151 conf act inactive and GPR119 counter inactive.
For CC(C)Oc1cccc(C(=O)Nc2ccc(N3CCN(C(=O)c4ccco4)CC3)cc2)c1 the results were MITF primary inactive, FBW7 act inactive, GPR151 ag inactive and TEAD-YAP inh inactive.
Screening O=C(Cn1ncn2cccc2c1=O)N1CCN(C2CCCCC2)CC1 returned MITF primary inactive, FBW7 act inactive, GPR151 ag inactive and TEAD-YAP inh inactive.
For O=C(COc1ccccc1Br)NC1CCCCC1 the results were MITF primary inactive, FBW7 act inactive, GPR151 ag inactive and TEAD-YAP inh inactive.
CCC(C)(C)NC(=O)CN(C(=O)c1csnn1)c1cccc2ccccc12 was read as MITF primary inactive, FBW7 act inactive, GPR151 ag inactive and TEAD-YAP inh inactive.
Screening O=C(NC1CCCCC1)c1cc(-c2ccccc2)on1 returned MITF primary inactive, FBW7 act inactive, GPR151 ag inactive and TEAD-YAP inh inactive.
Screening C=CCNC(=O)CCN1C(=O)c2ccccc2C1=O returned MITF primary inactive, FBW7 act inactive, GPR151 ag 5.6, TEAD-YAP inh inactive, GPR151 conf act inactive and GPR119 counter inactive.
O=C(COc1ccc(F)cc1)Nc1ccc(Cl)cn1 was read as MITF primary inactive, FBW7 act inactive, GPR151 ag 18, TEAD-YAP inh inactive, GPR151 conf act inactive and GPR119 counter inactive.
O=C(Nc1c(F)cccc1F)c1ccc(Cl)cc1 was read as MITF primary inactive, FBW7 act inactive, GPR151 ag 7.7, TEAD-YAP inh inactive, GPR151 conf act inactive and GPR119 counter inactive.
Screening COc1ccc(N2CCN(C3CC(=O)NC3=O)CC2)cc1 (stereo not given) returned MITF primary inactive, FBW7 act inactive, GPR151 ag 6.3, TEAD-YAP inh inactive, GPR151 conf act inactive and GPR119 counter inactive.
O=C(CCCN1C(=O)c2cccc3cccc(c23)C1=O)N1CCCCC1 was read as MITF primary inactive, FBW7 act inactive, GPR151 ag inactive and TEAD-YAP inh inactive.
Screening Cc1cc(Nc2ccc(Oc3ccccc3)cc2)nc(Nc2ccccn2)n1 returned MITF primary inactive, FBW7 act inactive, GPR151 ag 5.9, TEAD-YAP inh inactive, GPR151 conf act inactive and GPR119 counter inactive.
For CC(O)CC(=O)N1CCc2cc(S(=O)(=O)N(C)C)ccc21 (stereo not given) the results were MITF primary inactive, FBW7 act inactive, GPR151 ag 5.3, TEAD-YAP inh inactive, GPR151 conf act inactive and GPR119 counter inactive.
CCOc1ccc(-c2n[nH]c(C)c2Oc2ccc(F)cc2)c(O)c1 was read as MITF primary inactive, FBW7 act inactive, GPR151 ag 4.9, TEAD-YAP inh inactive, GPR151 conf act inactive and GPR119 counter inactive.
For COc1ccc(Br)cc1/C=N/NC(=O)CNc1ccccc1C the results were MITF primary inactive, FBW7 act inactive, GPR151 ag inactive and TEAD-YAP inh inactive.
CC1CCCN(S(=O)(=O)c2cccc(-c3cn4cccnc4n3)c2)C1 (stereo not given) was read as MITF primary inactive, FBW7 act inactive, GPR151 ag 5.0, TEAD-YAP inh inactive, GPR151 conf act inactive and GPR119 counter inactive.
COc1ccc(-c2cc(C(=O)NN)c3cc(Br)ccc3n2)cc1 was read as MITF primary inactive, FBW7 act inactive, GPR151 ag 5.0, TEAD-YAP inh inactive, GPR151 conf act inactive and GPR119 counter inactive.
`O=C(O)/C=C\C(=O)Nc1ccc(Br)cc1` gave MITF primary inactive, FBW7 act inactive, GPR151 ag inactive and TEAD-YAP inh inactive.
For COc1ccccc1C1(C)CCc2oc3ccccc3c2-c2oc(C)cc21 (stereo not given) the results were MITF primary inactive, FBW7 act inactive, GPR151 ag inactive and TEAD-YAP inh inactive.
Screening COc1c(C(=O)Nc2ccc(Cl)cn2)ccc2ccccc12 returned MITF primary inactive, FBW7 act inactive, GPR151 ag 5.5, TEAD-YAP inh inactive, GPR151 conf act inactive and GPR119 counter inactive.
`Cn1c(NC(=O)/C=C\c2ccc3c(c2)OCO3)cc(=O)n(C)c1=O` gave MITF primary inactive, FBW7 act inactive, GPR151 ag inactive and TEAD-YAP inh inactive.
Screening O=C1N[C@@H](Cc2ccccc2)C(=O)N2CCN(Cc3ccc(F)c(F)c3)C[C@H]12 returned MITF primary inactive, FBW7 act inactive, GPR151 ag inactive and TEAD-YAP inh inactive.
For COc1cc2nc(=S)n3[nH]c(CCn4c(C)nc5ccccc54)nc3c2cc1OC the results were MITF primary inactive, FBW7 act inactive, GPR151 ag 5.5, TEAD-YAP inh inactive, GPR151 conf act inactive and GPR119 counter inactive.
`CN1NC2(CCCC2)NC1=S` gave MITF primary inactive, FBW7 act inactive, GPR151 ag inactive and TEAD-YAP inh inactive.
Nc1cc(=O)[nH]c(SCc2cn3ccccc3n2)n1 was read as MITF primary inactive, FBW7 act inactive, GPR151 ag 5.4, TEAD-YAP inh inactive, GPR151 conf act inactive and GPR119 counter inactive.
Screening CSc1cccc2sc(N(CCN(C)C)C(=O)c3ccc(C)cc3)nc12 returned MITF primary inactive, FBW7 act inactive, GPR151 ag inactive and TEAD-YAP inh inactive.
For COC(=O)CNC(c1ccccc1)c1cc(Br)ccc1O (stereo not given) the results were MITF primary inactive, FBW7 act inactive, GPR151 ag inactive and TEAD-YAP inh inactive.
For Cc1csc2nc(CSc3nc4cc([N+](=O)[O-])ccc4o3)c(Br)n12 the results were MITF primary inactive, FBW7 act inactive, GPR151 ag inactive and TEAD-YAP inh inactive.
